DT40 TDP1 no CPT: qHTS for Inhibitors of human tyrosyl-DNA phosphodiesterase 1 (TDP1): qHTS in cells in absence of CPT; DT40 Tdp1-/- hTDP1 cells, no CPT, ATP luminescence, 48 h; Potency, µM (top dose mostly 46.2 µM), most hits filed as inhibitors; hit rate 15% among 420,000; also: nearly all actives have a fitted effect of over 55% in size
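Luminescent ATP content (CellTiter-Glo) served as the growth readout. Knockout chicken DT40 cells expressing human TDP1 were exposed to compounds without camptothecin for a minimum 48 hr at 37 °C.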
12-LOX inh: blocks human arachidonate 12S-lipoxygenase. P18054. purified 12hLO, xylenol orange hydroperoxide absorbance. Potency, µM (doses to about 108 µM), hits mostly inhibitors. hit rate 1.1% among 580,000
Target sequence (P18054 whole entry, looked up): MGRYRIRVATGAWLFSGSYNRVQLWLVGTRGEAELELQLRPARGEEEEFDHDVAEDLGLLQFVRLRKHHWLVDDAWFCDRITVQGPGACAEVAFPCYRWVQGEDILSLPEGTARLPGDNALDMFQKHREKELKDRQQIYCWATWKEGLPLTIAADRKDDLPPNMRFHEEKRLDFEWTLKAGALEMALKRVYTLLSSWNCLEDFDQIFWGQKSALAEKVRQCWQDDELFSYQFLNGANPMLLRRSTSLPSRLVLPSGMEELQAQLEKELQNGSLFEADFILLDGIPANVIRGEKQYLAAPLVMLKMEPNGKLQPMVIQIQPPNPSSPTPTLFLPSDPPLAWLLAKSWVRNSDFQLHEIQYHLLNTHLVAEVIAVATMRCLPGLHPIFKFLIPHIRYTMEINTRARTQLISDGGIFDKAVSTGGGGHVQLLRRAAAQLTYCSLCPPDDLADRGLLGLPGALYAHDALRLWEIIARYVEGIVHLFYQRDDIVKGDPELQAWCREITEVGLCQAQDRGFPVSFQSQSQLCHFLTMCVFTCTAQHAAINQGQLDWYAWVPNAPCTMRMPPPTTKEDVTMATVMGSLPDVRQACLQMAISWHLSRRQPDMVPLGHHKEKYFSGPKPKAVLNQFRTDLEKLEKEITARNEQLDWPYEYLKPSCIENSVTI
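Hydroperoxide product was detected by ferrous iron/xylenol orange as the 573 to 405 nm absorbance ratio. Arachidonic acid at 40 uM (final) was turned over for 30 min at room temperature by 150 nM human 12hLO, pH 7.0 Hepes buffer, after 15 min compound preincubation.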
DT40 TDP1 CPT: DT40-hTDP1 cell growth loss with CPT | Potency, µM (doses to about 46.2 µM), actives largely listed as inhibitors | hit rate 12% among 420,000 | chicken DT40 Tdp1-/-;hTDP1 cells + 20 nM CPT, ATP luminescence, 48 h | AID 686979; also: nearly all actives have a fitted effect of over 55% in size
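Chicken DT40 Tdp1-/- cells complemented with human TDP1, 400 cells/well, exposed to compounds plus 20 nM camptothecin for at least 48 h at 37 C; viability read as ATP content by CellTiter-Glo luminescence.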
ELG1 repair inh: blocks ELG1-dependent DNA repair in HEK293T cells; HEK293T ELG1-luciferase reporter, luminescence, 16 h; DNA damage induced by 5-fluorouridine; Potency, µM (doses to about 46.1 µM), usual class: inhibitors; hit rate 2.3% among 330,000; also: nearly all actives have a fitted effect of over 55% in size
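HEK293T cells expressing luciferase-tagged ELG1 (2,000/well) received 5-Fluorouridine plus compound or DMSO for 16 hr at 37 °C. Luciferase was read by ONE-Glo luminescence after 30 min at room temperature.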
Gal4-VP16 FLuc: inhibits Gal4-VP16 luciferase reporter, ROR gamma counter-screen. AID 2546. Potency, µM (highest dose often 53.6 µM), hits mostly inhibitors. hit rate 3.5% among 310,000. Drosophila S2 Gal4-VP16 UAS-luciferase, luminescence, 20 h;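 also: Gal4-VP16 expression switched on by copper sulfate through the metallothionein promoter; nearly all actives have a fitted effect of over 50% in size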
RORgamma inh: inhibitors of mouse ROR gamma transcriptional activity | P51450 | Drosophila S2 Gal4-RORgamma UAS-luciferase reporter, 20 h | Potency, µM (titrated, usually from 53.6 µM), most hits filed as inhibitors | hit rate 5.4% among 310,000; also: nearly all actives have a fitted effect of over 60% in size
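Drosophila Schneider cells stably carrying a metallothionein-driven Gal4 DBD–ROR gamma fusion and a UAS-Photinus luciferase reporter were exposed to compound for 1 hr, then induced with copper sulfate (700 uM final) for 20 hr at ambient temperature before luminescence reading.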
A number is an active result; n = inactive; u = inconclusive; x = not tested or not shown; [ ] = another dose, or the depositor's remark. Compounds with a hit are over-represented: about 15% of the library has one in this group of screens. Calls follow the shape of the dose curve; as a rule, active = well fitted curve in the direction sought with a large enough effect; inconclusive = small, poorly fitted or top-dose-only effect, or another doubt; inactive = no such curve, though single readings can be large; an effect the other way counts as inactive or inconclusive.

SMILES | DT40 TDP1 no CPT | 12-LOX inh | DT40 TDP1 CPT | ELG1 repair inh | Gal4-VP16 FLuc | RORgamma inh
CCN(CCCNC(=O)c1cc2cc3ccc(C)cc3nc2s1)c1ccccc1 | 26µM | n | u | x | x | x
Cc1nc2ccc(C(=O)OC(C)C(=O)NC(=O)NCc3ccccc3)cc2nc1C (centres undefined) | x | n | x | x | x | x
COc1ccccc1NS(=O)(=O)c1cc(NC(=O)c2cccs2)ccc1N1CCCC1 | 9.2µM | u | 5.8µM | n | n | n
Brc1cccc(CNc2nc3ccccc3n2CCN2CCOCC2)c1 | 11.6µM | n | u | n | u | u
N/C(COc1cccc2ccccc12)=N\O | x | n | x | x | x | x
COc1ccc(C(=O)Nc2nnc(C3=COCCO3)o2)cc1 | n | n | n | n | 2µM | 2.2µM
COc1cc(C(=O)N=c2sccn2C)c([N+](=O)[O-])cc1OC | n | n | n | n | n | n
OCCNc1nc2nonc2nc1NCCO | n | n | n | n | n | n
CCOc1ccc(C2NC(=O)C(C#N)=C(S)N2c2cccc(C)c2)cc1OC (centres undefined) | u | n | u | n | n | n
CNc1ncnc2c1ncn2[C@@H]1O[C@H](CO)[C@@H](O)[C@@H]1O | x | x | x | x | n | n
COc1ccc(CNC(=O)c2cccn2-c2nnc(N3CCCCC3)s2)c(OC)c1 | 23µM | n | u | x | x | x
CCCCOC(=O)c1cccc(NC(=O)c2cc3ccccc3o2)c1 | 5.2µM | n | 13µM | x | x | x
COc1ccc(-c2nc(C)nc3c2CCN(C(=O)c2ccccc2)CC3)cc1 | x | n | x | x | x | x
Cc1ccc(NC(=O)Nc2ccc3nc(NS(=O)(=O)c4ccccc4)sc3c2)cc1 | x | n | x | x | x | x
COc1ccccc1-n1c(-c2cn(C)nc2C)n[nH]c1=S | n | n | n | n | n | n
COc1ccc(C2=Nn3c(nnc3-c3ccc(OC)cc3)SC2)cc1 | 1µM | n | 1.8µM | n | n | u
CCOc1ccc(CC(=O)N2CCCN(c3cc(-c4ccc(F)cc4)[nH]n3)CC2)cc1OCC | x | n | x | x | x | x
O=C(NC1CCCC1)c1ccc(CSc2nc3cccnc3n2Cc2ccccc2)cc1 | 16.4µM | n | u | x | x | x
O=C(O)CSc1cc(Cl)ccc1Cl | x | n | x | x | x | x
COCCN1C(=O)c2ccccc2C(C(=O)Nc2nc(C)cs2)C12CCCCC2 (centres undefined) | x | n | x | x | x | x
CN(C)S(=O)(=O)c1cccc(NC(=O)C2CCCN(C(=O)c3ccc(Cl)cc3)C2)c1 (centres undefined) | 15µM | n | u | x | x | x
COc1ccccc1NC(=O)C(=O)NCc1ccc(C)cc1 | x | n | x | x | x | x
CCCN(Cc1ccccc1)C(=O)CCc1cccs1 | x | n | x | x | x | x
Cc1cc(C)cc(NC(=O)c2nnn(Cc3cc(C)ccc3C)c2N)c1 | u | x | 21µM | n | n | u
CC(C)NC(=O)[C@@H]1C[C@@H](NC(=O)c2cnc3c(O)cccn3c2=O)CN1C | x | n | x | x | x | x
SMILES | DT40 TDP1 no CPT | 12-LOX inh | DT40 TDP1 CPT | ELG1 repair inh | Gal4-VP16 FLuc | RORgamma inh
CC(C)(C)NC(=O)CN(Cc1cccs1)C(=O)C1COc2ccccc2O1 (centres undefined) | n | n | n | n | n | n
COc1ccc(NC(=O)CC2C(=O)N(c3ccc(C)cc3)C(=O)N2C2CCCCC2)cc1 (centres undefined) | n | n | n | x | x | x
CC(=O)N1CCCC(c2nc(-c3cccnc3)no2)CCNC(=O)CC1 (centres undefined) | x | n | x | x | x | x
O=C(CN1C(=O)/C(=C\c2ccco2)SC1=S)Nc1ccc(O)cc1C(=O)O | n | 25.1µM | n | n | n | n
CCn1ccc(C(=O)N2CCCC(c3noc(COc4ccccc4F)n3)C2)n1 (centres undefined) | x | n | x | x | x | x
CCOc1ccc(CCN2C(=O)C(=O)N([C@@H](CC(C)C)CN3CCC[C@H]3CN3C(=O)C(=O)NC[C@@H]3Cc3ccc(O)cc3)C[C@@H]2Cc2ccccc2)cc1 | 16µM | n | u | x | x | x
O=C(Nc1ccc(-c2nc3ccccc3o2)c(O)c1)c1cc(-n2cnnc2)ccc1Cl | u | n | 26µM | 21µM | u | 8.9µM
COC(=O)N1C(=O)[C@](CC(C)C)(c2ccccc2)N1C(=O)OC | 16µM | n | 21µM | u | n | n
CC1(C)CC(NC(=O)C2CCN(S(=O)(=O)c3ccccc3)CC2)CC(C)(C)N1 | x | n | x | x | x | x
OCCCNc1ncnc2c1ncn2[C@H]1CN(Cc2ccc(-c3ccccc3)cc2)C[C@@H](CO)O1 | 21µM | n | 15µM | x | x | x
CNC(=O)C(=O)NCC(c1ccc2c(c1)OCO2)N1CCOCC1 (centres undefined) | n | n | n | x | x | x
CCCCCCn1c(SCC(=O)Nc2cc(C)on2)nc2ccccc2c1=O | 10µM | n | u | n | n[0.365 µM] | 4µM
Cn1c(-c2ccc(Cl)cc2)cnc1N | n | n | n | n | u | u
COc1ccc2[nH]cc(S(=O)(=O)c3ccc(C)cc3)c2c1 | u | u | n | n | n | n
COc1ccc2oc(=O)cc(CN3CCN(c4ccc(F)cc4)CC3)c2c1 | 23.1µM | n | u | x | x | x
O=C1NC[C@H](Cc2ccccc2)N(CC2CCN(CCC34CC5CC(CC(C5)C3)C4)CC2)C1=O | u | n | 21µM | x | x | x
O=C(O)c1cc(-c2ccco2)nc2cc3ccccc3cc12 | n | 20µM | n | u | n | n
Cc1cc(Cl)n2nc(C)c(-c3ccc(Cl)cc3)c2n1 | u | n | u | n | n | u
CC(C)CCNC(=O)CSc1c2c(nc3ccc(Cl)cc13)CCCC2 | u | n | u | x | x | x
COc1ccccc1NS(=O)(=O)c1cc(NC(=O)Nc2ccccc2)ccc1N1CCCCC1 | 18.4µM | n | 18.4µM | u | n | u
CNC(=O)c1ccc(CN(C)C(=O)c2ccc(S(=O)(=O)NC3CC3)cc2)cc1 | x | n | x | x | x | x
Cc1occc1-c1nnc(SCC(=O)c2ccc(F)cc2)n1Cc1ccco1 | u | n | u | n | n | n
Oc1c(Cl)cc(Cl)cc1/C=N/NC(=S)NC1CC2C=CC1C2 (centres undefined) | 11.6µM | u | u | 14.6µM | 20µM | 4.47µM
O=C(NCCc1c[nH]c2ccc(Cl)cc12)C1CCN(c2nc(Cl)nc3nc[nH]c23)CC1 | x | n | x | x | x | x
CCCCC[C@H](O)/C=C/C1C(=O)C=C[C@H]1C/C=C\CCCC(=O)OC (some centres undefined) | 7.31µM | u | 5.8µM | x | x | x
O=c1cc(N2CCc3ccccc3C2)[nH]c(=O)n1C1CCCCC1 | u | n | 1.84µM | n | n | n
CCOc1ccccc1N1CC(O)=C(c2nc3ccccc3s2)C1=N | 4.11µM | n | 3.26µM | 16.4µM | x | n[0.365 µM]
COc1ccc(-n2c(-c3cc(-c4ccccc4)sc3N)n[nH]c2=S)cc1 | 16.4µM | n | u | n | u | 2.51µM
Cc1ccc(NC(=O)Cn2c(-c3ccccc3)nc(C)c(CCO)c2=O)cc1Cl | x | n | x | x | x | x

High-throughput results deposited in PubChem by National Center for Advancing Translational Sciences (NCATS).
